Results filed as inconclusive are left out. Activity calls are given as the source filed them. Unless noted, calls follow the shape of the dose curve; as a rule, active = well fitted curve in the direction sought with a large enough effect in the repeat runs; inconclusive = weak or mixed curves; inactive = no such curve, though single readings can be large; an effect the other way counts as inactive or inconclusive.
Key:
[1] = qHTS assay to identify small molecule agonists of the peroxisome proliferator-activated receptor delta (PPARd) signaling pathway - cell viability counter screen (AID 743211); settings: PPARd-bla HEK293H viability, CellTiter-Glo luminescence, 17 h; series mostly up to 62.6 µM; also: nearly all actives have a fitted effect of over 55% in size
Outline: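 Read-out: CellTiter-Glo luminescence, 30 min RT, measured in the same wells as the beta-lactamase reporter. Cells: GeneBLAzer PPAR delta UAS-bla HEK293H, 3000 cells/well, compound exposure 17 h at 37C.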

[2] = target: Peroxisome proliferator-activated receptor delta (Homo sapiens) (UniProt Q03181); test: qHTS assay to identify small molecule agonists of the peroxisome proliferator-activated receptor delta (PPARd) signaling pathway (AID 743212; calls by dose curve); settings: HEK293H PPARd-UAS-bla, beta-lactamase FRET ratio, 17 h; series mostly up to 62.6 µM
Peroxisome proliferator-activated receptor delta (Homo sapiens), sequence (Q03181 whole entry, looked up): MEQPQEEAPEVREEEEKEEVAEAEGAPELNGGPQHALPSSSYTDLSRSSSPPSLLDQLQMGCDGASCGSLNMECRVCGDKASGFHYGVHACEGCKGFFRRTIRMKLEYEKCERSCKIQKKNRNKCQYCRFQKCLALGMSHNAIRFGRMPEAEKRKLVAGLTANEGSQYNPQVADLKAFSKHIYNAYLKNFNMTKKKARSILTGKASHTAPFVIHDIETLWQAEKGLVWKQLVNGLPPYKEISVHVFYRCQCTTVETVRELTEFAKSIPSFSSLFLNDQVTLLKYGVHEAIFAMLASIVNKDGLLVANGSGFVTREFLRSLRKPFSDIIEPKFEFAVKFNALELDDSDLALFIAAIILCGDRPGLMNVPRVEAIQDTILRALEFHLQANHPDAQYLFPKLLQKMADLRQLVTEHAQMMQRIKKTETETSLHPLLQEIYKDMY
Outline: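 GeneBLAzer UAS-bla HEK293H cells carrying a PPARδ construct were exposed to compounds at 37 °C. Beta-lactamase activity was read by FRET fluorescence after 2 h at room temperature with LiveBLAzer B/G substrate.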

[3] = qHTS assay to identify small molecule antagonists of the peroxisome proliferator-activated receptor delta (PPARd) signaling pathway - cell viability counter screen (AID 743213); settings: PPARd-bla HEK293H viability, CellTiter-Glo luminescence, 17 h; series mostly up to 62 µM; also: nearly all actives have a fitted effect of over 50% in size
Outline: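 CellTiter-Glo was added to PPARd-bla HEK293H wells following 17 h compound treatment in the presence of 300 nM L165041. Luminescence was recorded after 30 min at room temperature.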

[4] = target: Peroxisome proliferator-activated receptor delta (Homo sapiens) (UniProt Q03181); test: qHTS assay to identify small molecule antagonists of the peroxisome proliferator-activated receptor delta (PPARd) signaling pathway (AID 743215; active = well fitted inhibition curve with a large enough effect in the signal ratio in the repeat runs, not every such curve was filed as active; the % refers to the signal ratio;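 also: cells stimulated with agonist L165041 at 300 nM final during compound exposure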); settings: HEK293H PPARd-UAS-bla, beta-lactamase FRET ratio, antagonist, 17 h; series mostly up to 62 µM
Outline: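 HEK293H UAS-bla, PPARd; agonist L165041 300 nM final with cpd in DMSO; 37 C 17 h; FRET substrate, RT 2 h; fluorescence intensity.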

[5] = target: Bile acid receptor (Homo sapiens) (UniProt Q96RI1); test: qHTS assay to identify small molecule antagonists of the farnesoid-X-receptor (FXR) signaling pathway (AID 743217; active = well fitted inhibition curve with a large enough effect in the signal ratio in the repeat runs, not every such curve was filed as active; the % refers to the signal ratio); settings: HEK293T FXR-UAS-bla, beta-lactamase ratio, CDCA-stimulated, 16 h; series mostly up to 62.6 µM
Bile acid receptor (Homo sapiens), sequence (Q96RI1 whole entry, looked up): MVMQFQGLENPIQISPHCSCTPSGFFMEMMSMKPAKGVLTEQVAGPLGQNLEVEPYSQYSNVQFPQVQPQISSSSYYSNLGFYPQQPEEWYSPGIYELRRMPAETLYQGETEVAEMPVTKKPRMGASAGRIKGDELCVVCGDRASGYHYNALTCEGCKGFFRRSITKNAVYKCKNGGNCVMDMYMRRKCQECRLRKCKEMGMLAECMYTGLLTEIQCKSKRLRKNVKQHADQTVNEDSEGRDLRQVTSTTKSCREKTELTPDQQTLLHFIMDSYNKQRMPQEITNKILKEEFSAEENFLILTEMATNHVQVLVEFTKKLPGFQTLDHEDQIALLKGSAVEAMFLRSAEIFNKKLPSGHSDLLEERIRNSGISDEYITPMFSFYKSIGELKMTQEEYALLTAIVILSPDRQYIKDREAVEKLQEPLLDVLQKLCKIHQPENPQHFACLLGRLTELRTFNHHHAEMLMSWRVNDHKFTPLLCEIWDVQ
Outline: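 GeneBLAzer FXR-UAS-bla HEK 293T, CDCA-stimulated (50 uM final). Compound treatment 16 h, 37 °C. Detection: beta-lactamase cleavage of B/G FRET substrate, fluorescence.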

[6] = target: Bile acid receptor (Homo sapiens) (UniProt Q96RI1); test: qHTS assay to identify small molecule agonists of the farnesoid-X-receptor (FXR) signaling pathway (AID 743220; active = well fitted activation curve with a large enough effect in the signal ratio in the repeat runs, not every such curve was filed as active; the % refers to the signal ratio); settings: HEK293T FXR-UAS-bla, beta-lactamase FRET ratio, 16 h; series mostly up to 62.6 µM
Outline: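 Beta-lactamase reporter under UAS control in GeneBLAzer FXR HEK 293T cells (5000/well) measured with LiveBLAzer FRET substrate after 2 h at room temperature. Compound exposure lasted 16 h at 37C.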

[7] = qHTS assay to identify small molecule antagonists of the farnesoid-X-receptor (FXR) signaling pathway - cell viability counter screen (AID 743221; active = well fitted cell-killing curve with a large enough effect in the repeat runs, not every such curve was filed as active; also: nearly all actives have a fitted effect of over 50% in size); settings: FXR-bla HEK293T viability, CellTiter-Glo luminescence, 16 h; series mostly up to 62.6 µM
Outline: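 HEK 293T FXR-bla cells, 5 h pre-incubation; compound + CDCA 50 uM final, 16 h, 37 C; beta-lactamase FRET read first, then CellTiter-Glo luminescence, 30 min RT.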

[8] = target: Vitamin D3 receptor (Homo sapiens) (UniProt P11473); test: qHTS assay to identify small molecule agonists of the vitamin D receptor (VDR) signaling pathway (AID 743222; calls by dose curve); settings: HEK293T VDR-UAS-bla, beta-lactamase FRET ratio, 16 h; series mostly up to 63.5 µM
Vitamin D3 receptor (Homo sapiens), sequence (P11473 whole entry, looked up): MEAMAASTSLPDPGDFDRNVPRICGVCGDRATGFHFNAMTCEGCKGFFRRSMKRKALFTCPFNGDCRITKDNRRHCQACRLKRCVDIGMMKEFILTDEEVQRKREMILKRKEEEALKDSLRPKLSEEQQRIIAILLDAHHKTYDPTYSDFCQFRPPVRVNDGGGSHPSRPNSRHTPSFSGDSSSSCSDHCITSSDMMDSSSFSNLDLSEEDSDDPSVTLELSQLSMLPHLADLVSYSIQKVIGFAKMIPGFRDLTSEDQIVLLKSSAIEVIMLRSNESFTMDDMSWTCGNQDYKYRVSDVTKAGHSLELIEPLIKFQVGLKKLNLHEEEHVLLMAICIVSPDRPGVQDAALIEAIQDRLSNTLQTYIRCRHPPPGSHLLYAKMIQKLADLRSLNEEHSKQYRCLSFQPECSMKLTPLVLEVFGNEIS
Outline: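 In VDR-bla cells, compound-induced beta-lactamase expression is quantified by FRET substrate fluorescence. Treatment lasts 16 h at 37C; substrate develops 2 h at room temperature.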

[9] = target: Vitamin D3 receptor (Homo sapiens) (UniProt P11473); test: qHTS assay to identify small molecule antagonists of the vitamin D receptor (VDR) signaling pathway (AID 743223; active = well fitted inhibition curve with a large enough effect in the signal ratio in the repeat runs, not every such curve was filed as active; the % refers to the signal ratio); settings: VDR-UAS-bla HEK293T, beta-lactamase FRET ratio, 16 h; series mostly up to 61 µM
Outline: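 Beta-lactamase reporter read-out: FRET substrate fluorescence after 2 h at room temperature, following 16 h exposure of VDR-bla cells to test compound plus 3 nM (final) 1alpha,25-dihydroxyvitamin D3 agonist at 37C.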

[10] = qHTS assay to identify small molecule agonists of the vitamin D receptor (VDR) signaling pathway - cell viability counter screen (AID 743224); settings: VDR-bla HEK293T viability, CellTiter-Glo luminescence, 16 h; series mostly up to 62.6 µM; also: nearly all actives have a fitted effect of over 50% in size
Outline: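 Plated VDR-bla cells (4 h, 37C) received compound, incubated 16 h, then LiveBLAzer substrate 2 h RT; CellTiter-Glo added afterwards, luminescence read at 30 min.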

[11] = qHTS assay to identify small molecule antagonists of the vitamin D receptor (VDR) signaling pathway - cell viability counter screen (AID 743225); settings: VDR-bla HEK293T viability, CellTiter-Glo luminescence, 16 h; series mostly up to 61 µM; also: nearly all actives have a fitted effect of over 50% in size
Outline: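 Viability counter screen run in the same wells as the beta-lactamase reporter assay: HEK 293T VDR-UAS-bla cells, 16 h compound exposure at 37C with 3 nM (final) 1-alpha,25-dihydroxyvitamin D3. CellTiter-Glo luminescence, 30 min, room temperature.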

[12] = qHTS assay to identify small molecule agonists of the NFkB signaling pathway - cell viability counter screen (AID 1159515; calls by dose curve; also: nearly all actives have a fitted effect of over 55% in size); settings: NFkB-bla ME-180 viability, CellTiter-Glo luminescence, 5 h; series mostly up to 61 µM
Outline: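 Using the same wells as the NFkB reporter read, ME-180 NFkB-bla cells given compounds for 5 hr were assessed for viability via CellTiter-Glo, with luminescence taken after a 30 min room-temperature incubation.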

[13] = qHTS assay to identify small molecule agonists of the endoplasmic reticulum stress response signaling pathway (AID 1159516; active = well fitted activation curve with a large enough effect in the signal ratio in the repeat runs, not every such curve was filed as active; the % refers to the signal ratio); settings: ESRE-bla HeLa, ER stress beta-lactamase reporter, 5 h; series mostly up to 61 µM
Outline: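 An ESRE-bla HeLa cell assay: compounds were pin-transferred from DMSO onto overnight-plated cells and left 5 hr at 37 C. Substrate was then loaded for 2 hr at room temperature before reading fluorescence at 460 nm and 530 nm.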

[14] = qHTS assay to identify small molecule agonists of the endoplasmic reticulum stress response signaling pathway - cell viability counter screen (AID 1159517; calls by dose curve); settings: ESRE-bla HeLa viability, CellTiter-Glo luminescence, 5 h; series mostly up to 61 µM
Outline: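 ESRE-bla HeLa cells, 1,500 per well, seeded overnight then treated with compounds for 5 hr at 37 C. After the beta-lactamase read, viability in the same wells is measured by CellTiter-Glo luminescence after 30 min at room temperature.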

[15] = qHTS assay to identify small molecule antagonists of the retinoid-related orphan receptor gamma (ROR-gamma) signaling pathway - cell viability counter screen (AID 1159520); settings: Tet-on RORgamma CHO cells viability, ATP luminescence, 16 h; series mostly up to 92.4 µM; also: nearly all actives have a fitted effect of over 50% in size
Outline: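 Tet-on ROR gamma CHO cells were given compounds for 2 hr, then doxycycline hyclate at 1 uM final, and incubated 16 hr at 37 C. Viability was measured as ATP content by CellTiter-Glo luminescence.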

[16] = target: Nuclear receptor ROR-gamma (Homo sapiens) (UniProt P51449); test: qHTS assay to identify small molecule antagonists of the retinoid-related orphan receptor gamma (ROR-gamma) signaling pathway (AID 1159521); settings: Tet-on RORgamma CHO cells, RORE-luciferase, 16 h; series mostly up to 92.4 µM
Outline: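 Luminescence readout (ONE-Glo, 30 min RT) after 16 h doxycycline induction; loss of signal scored as antagonism. CHO cells with TET-inducible RORγ and RORE-LUC reporter; compounds added 2 h before 1 uM final doxycycline.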

[17] = qHTS assay to identify small molecule agonists of the AP-1 signaling pathway - cell viability counter screen (AID 1159525; calls by dose curve; also: nearly all actives have a fitted effect of over 55% in size); settings: ME-180 AP-1-bla cells viability, ATP luminescence, 5 h; series mostly up to 76.8 µM
Outline: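 AP-1-bla ME-180 cells in Opti-MEM with 0.5% dialyzed FBS, compound exposure 5 h at 37 C in 15-point titration. Viability read in the same wells as ATP content by CellTiter-Glo luminescence, normalised to tetra-n-octylammonium bromide and DMSO controls.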

[18] = qHTS assay to identify small molecule agonists of the AP-1 signaling pathway (AID 1159526; calls by dose curve); settings: ME-180 (cervical carcinoma) AP-1-bla reporter, beta-lactamase FRET ratio, 5 h; series mostly up to 76.8 µM
[19] = qHTS assay to identify small molecule agonists of the farnesoid-X-receptor (FXR) signaling pathway - cell viability counter screen (AID 743218); settings: FXR-bla HEK293T viability, CellTiter-Glo luminescence, 16 h; series mostly up to 62.6 µM; also: nearly all actives have a fitted effect of over 45% in size
Outline: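 Parallel cytotoxicity test: compound-treated (16 h, 37 C) HEK 293T FXR-bla reporter cells were lysed with CellTiter-Glo and luminescence recorded.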

Measured: Potency

Nc1ccc(Cl)c(N)c1
not listed: [19]
inactive: all other assays above

CCCCCCCCCCCCCCCC(=O)OC(C)C
not listed: [5] | [6]
inactive: all other assays above

CCOCCOCCOCCO
not listed: [2] | [4] | [7]
inactive: all other assays above

CC(=O)OCc1ccccc1
not listed: [5] | [6]
inactive: all other assays above

— PubChem BioAssay (Tox21)
